Bioassay records (PubChem BioAssay)
The full list was thinned out, with hits kept by preference.
LmPK inhibitor – blocks Leishmania mexicana pyruvate kinase activity; Q27686; purified LmPK, Kinase-Glo ATP luminescence, 1 h; Potency, µM (highest dose often 57.5 µM), for the others: at the highest dose activity change, negative = inhibition, hits mostly inhibitors; hit rate 0.37% among 290,000; AID 1721; note: potency is the fitted concentration of half-maximal effect; % is set by controls: 0 for no effect and ±100 for the full control effect
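Screened at intermediate enzyme activity to detect both inhibitors and activators: LmPK at 0.1 nM, with a 0.5 nM enzyme column as activation reference. PEP 0.5 mM, ADP 0.1 mM; ATP detected by luminescence after 1 h.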
Shiga inhibitor – blocks Shiga toxin action in Vero cells; Vero cells, Shiga toxin protein synthesis inhibition reporter; inhibition, % at 38.7 µM; hit rate 9.2% among 290,000; AID 2315; in the data active = inhibition mostly above about 28%, no sharp cut-off; inactive = mostly below about 43%; note: 0% is about no effect
TbPYK inhibitor – blocks Trypanosoma brucei pyruvate kinase; Q57TT1; TbPYK enzyme, Kinase-Glo Plus ATP luminescence, 45 min; Potency, µM (top dose mostly 76.8 µM), without a hit: at the top dose activity, negative = inhibition, actives largely listed as inhibitors; hit rate 0.12% among 410,000; AID 624173; note: potency is the fitted concentration of half-maximal effect; % is set by controls: 0 for no effect and ±100 for the full control effect; nearly all actives have a fitted effect of over 50% in size
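Luminescent Kinase-Glo Plus end-point after 45 min room-temperature reaction of T. brucei pyruvate kinase started with 130 uM ADP (final). Buffer TEA 50 mM pH 7.2 with KCl, MgCl2, BSA, Tween-20; titration-based qHTS with fitted concentration-effect curves.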
Cycloheximide cs – affects cycloheximide protein synthesis inhibition readout, counter-screen; cell reporter, cycloheximide protein synthesis inhibition counterscreen; max response, %; hit rate 12% among 300,000; in the data active = max response mostly above about 13%, no sharp cut-off; inactive = mostly below about 14%; note: read at 38.3 µM for the half of the compounds with a filed dose; 0% is about no effect
RE007 growth inh – less growth of the S. pombe RE007 Vpr strain | hit rate 0.21% among 360,000 | Potency, µM (doses to about 92.2 µM), inactives show at the highest dose activity change, negative = less growth, most hits filed as inhibitors | AID 651644 | S. pombe RE007 Vpr strain, BacTiter-Glo ATP luminescence, 24 h; active = well fitted falling curve with a large enough effect; inconclusive = small, poorly fitted or top-dose-only effect; inactive = no such curve, though single readings can be large or run the other way; note: potency is the fitted concentration of half-maximal effect; % is set by controls: 0 for no effect and ±100 for the full control effect; nearly all actives have a fitted effect of over 50% in size
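Fission yeast strain RE007, carrying one chromosomally integrated HIV-1 vpr copy, was seeded at OD 0.01 in PMG+AL medium with 23 nL pinned compound. After 24 h at 30 °C and 99% humidity, viability was read by BacTiter-Glo luminescence.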
Giardia FBPA inh – blocks Giardia fructose-bisphosphate aldolase activity. A8B2U2. purified Giardia FBPA. Potency, µM (highest dose often 59.6 µM), inactives show at the top dose activity, negative = inhibition, usual class: inhibitors. hit rate 0.71% among 290,000. AID 2451; note: potency is the fitted concentration of half-maximal effect; % is set by controls: 0 for no effect and ±100 for the full control effect; nearly all actives have a fitted effect of over 55% in size
Target sequence (A8B2U2 whole entry, looked up): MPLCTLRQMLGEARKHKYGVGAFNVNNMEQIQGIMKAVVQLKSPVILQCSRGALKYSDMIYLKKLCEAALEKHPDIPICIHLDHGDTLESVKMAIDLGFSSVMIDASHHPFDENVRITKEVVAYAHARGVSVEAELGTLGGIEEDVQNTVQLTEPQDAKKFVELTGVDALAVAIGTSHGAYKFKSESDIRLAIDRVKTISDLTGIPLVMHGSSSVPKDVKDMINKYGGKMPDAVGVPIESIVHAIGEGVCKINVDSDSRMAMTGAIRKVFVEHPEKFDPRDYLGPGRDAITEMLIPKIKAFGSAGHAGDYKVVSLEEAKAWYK
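Giardia FBPA (40 nM reagent) was preincubated 10 min at RT with compound (up to 57.5 uM final), then substrate plus GAPDH/TPI/NAD/arsenate coupling system with diaphorase/resazurin was added; resorufin fluorescence (525/598 nm) was read after 20 min.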
An asterisk follows results filed as active; ? = inconclusive; . = no result shown; ! = not confirmed by another sample. Unless noted, calls come from the whole dose curve; as a rule, active = well fitted curve in the direction sought with a large enough effect; inconclusive = small, poorly fitted or top-dose-only effect, or another doubt; inactive = no such curve, though single readings can be large; an effect the other way counts as inactive or inconclusive.

SMILES	LmPK inhibitor	Shiga inhibitor	TbPYK inhibitor	Cycloheximide cs	RE007 growth inh	Giardia FBPA inh
N/C(=N\OC(=O)/C=C/c1ccc(Br)cc1)c1ccccn1	-19.8%	67.7*	-13.9%	80.9*	1.3%	3.1%
O=C(Nc1ccc2nc(-c3ccco3)c(-c3ccco3)nc2c1)N1CCCC1	.	61.6*	.	30.1*	.	.
Cc1ccc(F)cc1NCC(=O)Nc1ccc(Cl)cc1F	0.4%	-1.5	2.9%	7.9	1.3%	-1.1%
COc1ccc(/C(N)=N/OC(=O)/C=C/c2ccccc2)cc1	-0.4%	30.3	-3.6%	18.8	-20.2%	-3.3%
O=C(Nc1cnc2ccccc2c1)N1CCCCC1	-13.8%	81.7*	-3.6%	50.7*	-3.2%	-2.9%
COC(=O)c1sc(N/N=C/c2ccc(C(C)C)cc2)nc1C	9.0%	53.0*	0.7%	12.0	15.5%	5.2%
COCCCNc1nc2c(-c3ccccc3)nnn2c2ccccc12	.	.	5.9%	.	.	.
N#CC(=C(O)CN1CCN(c2ccccc2F)CC1)c1nc(-c2ccccc2)cs1	.	.	5.4%	.	1.7%	.
O=C(Nc1ccc(O)cc1)N1CCOCC1	0.8%	8.3	3.9%	0.7	-10.8%	-2.9%
N#C/C(=C(/O)CN1CCCC1)c1nc(-c2ccccc2)cs1	3.6%	119.9*	5.2%	33.3*	-17.1%	?
COc1ccc(CN2CCC(Oc3ccc(C(=O)N4CCCC4)cc3)CC2)c(F)c1	-10.9%	-12.7	-7.1%	-4.2	-7.8%	.
Clc1ccc(OCCn2cnc3ccccc32)c(Cl)c1	1.1%	64.2*	2.0%	40.8*	?	0.0%
C#CCNC(=O)C1=C[C@@H](C2CCCCC2)C[C@@H](OCCCCO)O1	9.8%	26.5	0.8%	14.5*	21.6%	-28.5%
Cc1cc(C)nc(NC(=O)c2ccc(Cl)c(Cl)c2)n1	0.9%	10.6	0.1%	3.4	-11.6%	13.5%
CCCCC/C=C\C/C=C\C/C=C\C/C=C\CCCC(=O)N(Cc1ccc(O)c(Cl)c1)Cc1ccc(O)c(Cl)c1	.	62.8*	.	39.6	.	12.1%
Cc1ccc(CN(C(=O)COc2ccccc2[N+](=O)[O-])c2ccccn2)cc1	.	.	-4.1%	.	.	.
COc1ccc2oc(C(=O)OCC(=O)Nc3ccc(C(=O)N(C)C)cc3)c(C)c2c1	-5.3%	13.8	-6.4%	16.6*	-4.5%	0.2%
CC(=O)Nc1cccc(C(=O)OCC(=O)c2ccccc2Cl)c1	-24.1%	124.9*	-3.3%	35.1*	38.1%	-5.7%
CCOc1ccccc1NC(=O)Nc1ccc(Br)cc1C	-2.1%	8.1	-2.3%	-1.7	3.4%	2.7%
COc1ccc(Nc2nc3ccc(Cl)cc3n3nnnc23)cc1OC	.	.	-7.3%	.	.	.
CC1(C(=O)Nc2cnc3ccccc3c2)CCN1Cc1ccc2ccccc2c1 (stereo not given)	.	.	-5.6%	.	-16.6%	.
Cc1ccc(/C=C/C(=O)Nc2ccncc2)o1	-4.1%	52.3	-15.5%	14.8	-15.0%	-8.5%
CC(=O)c1sc(N/N=C\c2ccc(N(C)C)cc2)nc1C	-1.8%	.	-0.7%	31.0*	5.9%	-15.9%
NNCCc1ccccc1	-0.5%	110.0*	2.0%	46.8*	0.6%	2.2%
CCc1c(-c2n[nH]c(=S)n2Cc2ccccc2)csc1C	?	-2.5	?	-0.8	3.9%	16.3%
SMILES	LmPK inhibitor	Shiga inhibitor	TbPYK inhibitor	Cycloheximide cs	RE007 growth inh	Giardia FBPA inh
CCc1nnc(NC(=O)Nc2ccccc2OC)s1	0.6%	90.7*	-22.9%	35.2*	-25.5%	1.7%
COCc1cc(C)nc(SCC(=O)Nc2ccc3c(c2)OCO3)c1C#N	1.3%	9.5	-2.0%	7.5	1.4%	3.8%
Cc1ccc(/C=C/C(=O)NCc2ccccn2)o1	1.1%	11.3	?	-1.6	1.3%	-10.5%
O=C(Nc1ccc(Cl)c(Cl)c1)c1ccc(Cl)c(Cl)c1	1.5%	88.7*	-4.4%	50.3*	.	-14.8%
Fc1ccccc1-c1n[nH]c(=S)n1Cc1ccccc1	?	-3.9	?	-3.4	-11.0%	24.3%
O=C(O)C1=C[C@@H](C2CC2)C[C@@H](OCc2ccc(CO)cc2)O1	4.6%	6.1	-1.8%	1.5	3.1%	14.3%
O=C(CC1CC2CCC1C2)NCc1cccs1 (stereo not given)	-2.6%	51.9	3.2%	15.5*	0.0%	4.9%
CCCCc1cc(=O)oc2cc(C)c3c(C(C)(C)C)coc3c12	.	.	-11.2%	.	.	.
CCOC(=O)c1sc(=NC(=O)c2cccc(OC)c2)n(C)c1C	2.5%	59.1*	6.9%	36.4*	3.7%	2.6%
O=C(c1ccc2c(c1)N(Cc1ccccc1F)C(=O)c1ccccc1S2(=O)=O)N1CCN(c2ccccn2)CC1	.	.	-2.3%	.	.	.
NS(=O)(=O)c1ccc(N2C(=O)CCCC2=O)cc1	.	.	1.1%	.	10.5%	.
CC(=O)Nc1ccc(NC(=O)CCOc2cc(C)ccc2C)cc1	0.0%	-6.2	-3.9%	2.7	-5.2%	.
CSc1nsc(SCC(=O)Nc2ccc3c(c2)OCCO3)n1	5.6%	93.9	3.7%	41.4*	-4.6%	-12.9%
O=C(Nc1ccc2c(c1)COC2=O)c1ccc(Cl)c(Cl)c1	-8.0%	70.8*	-3.0%	33.5*	-10.8%	.
COc1ccc2oc(C(=O)OCC(=O)Nc3ccccc3OC)c(C)c2c1	.	.	-0.4%	.	5.8%	.
O=C(Nc1scc(-c2ccccc2)c1C(=O)O)c1ccccc1F	-8.7%	24.1	-1.9%	21.8*	6.8%	-15.4%
CNC(=O)COC(=O)c1ccc(-c2nc3ccccc3s2)s1	14.1µM*	53.0*	-26.7%	29.1*	-13.9%	-0.2%
Cc1ccc(SCC(=O)Nc2ccccc2C(=O)O)cc1	-29.0%	116.6*	-17.0%	28.8*	0.4%	1.6%
COc1cccc(NC(=O)CSc2nc3ccccc3nc2N2CCOCC2)c1	5.9%	11.5	-9.3%	23.9*!	1.2%	-6.8%
C=CCNC(=O)c1ccc(-n2cccc2)cc1	8.4%	30.9	-3.4%	29.6*	-6.2%	-5.0%
Cc1ccc(CSCC(=O)NCCc2ccccc2)cc1	0.9%	84.8	-5.0%	17.7*	-5.9%	3.1%
Clc1ccccc1CSc1nnc(C2CCNCC2)o1	.	.	1.3%	.	.	.
CCc1ccc(-c2nn(CC(=O)Nc3ccccc3)c3c2cnc2ccc(F)cc23)cc1	.	.	-0.9%	.	.	.
